Test results reported in PubChem BioAssay AID2330 (Broad Institute, 2010).
Screen size: about 37,000 compounds; about 2,800 (7.6%) were called active. About 1% were inconclusive and are not listed. This is one part of a sample in which actives are shown more often than they occur. A number with no mark means an inactive call. Cut-off read from the data, not from the text of the source: active = inhibition above about 80%; inconclusive = no clear call, values can overlap the other calls; inactive = below that.

test: NOMO-1 AML cell viability reduction, primary screen, STK33 inhibitor project, CellTiter-Glo luminescence (AID 2330); settings: NOMO-1 AML viability, 72 h, stronger effect = higher value, concentration not given here

Going from `C[C@@H]1CN([C@@H](C)CO)C(=O)c2cc(NC(=O)C3CCCCC3)ccc2O[C@@H]1CN(C)S(=O)(=O)c1ccc(F)cc1` to `C[C@@H]1CN([C@H](C)CO)C(=O)Cc2cc(NC(=O)C3CCCCC3)ccc2O[C@H]1CN(C)S(=O)(=O)c1ccc(Cl)cc1`, the inhibition rises from -1.45% to 28.6%.

First: C[C@@H]1CN([C@@H](C)CO)C(=O)c2cc(NS(=O)(=O)c3cccs3)ccc2O[C@@H]1CN(C)S(=O)(=O)c1ccc(F)cc1
Second: COc1ccc(S(=O)(=O)Nc2ccc3c(c2)C(=O)N([C@@H](C)CO)C[C@@H](C)[C@H](CN(C)S(=O)(=O)c2cccs2)O3)cc1
The inhibition of the first is higher: 7.75% for the first, -10.4% for the second.

Compared with `Cc1noc(C)c1NC(=O)Nc1ccc2c(c1)C(=O)N([C@@H](C)CO)C[C@H](C)[C@H](CN(C)Cc1ccc(-c3ccccc3)cc1)O2`, `C[C@H](CO)N1C[C@H](C)[C@H](CN(C)Cc2ccc(C(=O)Nc3ccccc3N)cc2)Oc2ccc(NS(C)(=O)=O)cc2C1=O` is higher in inhibition: 28.6% for the first, 50.3% for the second.

Compared with `CC(=O)c1cccc(NC(=O)C(C)N(c2ccc(C)cc2)S(C)(=O)=O)c1` (stereo not given), `Cc1ccc(S(=O)(=O)N(C)CC(=O)Nc2ccc(C#N)cc2)cc1` is lower in inhibition: 14.6% for the first, -13.1% for the second.

First: COc1ccc(NC(=O)Nc2ccc3c(c2)CC(=O)N([C@H](C)CO)C[C@H](C)[C@H](CN(C)S(=O)(=O)c2ccc(OC)cc2)O3)cc1
Second: COc1ccc(NC(=O)Nc2ccc3c(c2)CC(=O)N([C@H](C)CO)C[C@H](C)[C@H](CN(C)S(=O)(=O)c2ccccc2)O3)cc1
The inhibition of the first is lower: 23.1% for the first, 57.6% for the second.

First: C[C@@H]1CN([C@H](C)CO)C(=O)Cc2cc(NC(=O)Nc3ccc(C(F)(F)F)cc3)ccc2O[C@@H]1CN(C)S(=O)(=O)c1ccccc1
Second: C[C@@H]1CN([C@@H](C)CO)C(=O)Cc2cc(NC(=O)Nc3ccc(F)cc3)ccc2O[C@@H]1CN(C)S(=O)(=O)c1ccccc1
The inhibition of the first is higher: 31.7% for the first, 20.8% for the second.

First: COc1ccc(S(=O)(=O)N(C)C[C@@H]2Oc3ccc(NC(=O)C4CC4)cc3CC(=O)N([C@@H](C)CO)C[C@@H]2C)cc1
Second: C[C@@H]1CN([C@@H](C)CO)C(=O)Cc2cc(NC(=O)Nc3ccccc3)ccc2O[C@@H]1CN(C)S(=O)(=O)c1ccc(F)cc1
The inhibition of the first is lower: -0.988% for the first, 14.1% for the second.

First: C[C@@H]1CN([C@@H](C)CO)C(=O)Cc2cc(NC(=O)Nc3ccc4c(c3)OCO4)ccc2O[C@@H]1CN(C)S(=O)(=O)c1ccc(Cl)cc1
Second: Cc1ccc(S(=O)(=O)N(C)C[C@H]2Oc3ccc(NC(=O)CCCCCC(=O)Nc4ccccc4N)cc3C(=O)N([C@H](C)CO)C[C@H]2C)cc1
The inhibition of the first is higher: 30.8% for the first, 19.8% for the second.

Going from `Cc1nnc(SCc2ccc(C(=O)c3ccc(Cl)cc3)o2)n1-c1ccccc1` to `C[C@@H]1CCCCO[C@H](CN(C)Cc2ccccc2)[C@@H](C)CN([C@H](C)CO)C(=O)c2cc(NS(=O)(=O)c3ccc(Cl)cc3)ccc2O1`, the inhibition rises from -16.2% to 40.5%.

Compared with `CC(C)NC(=O)Nc1ccc2c(c1)C(=O)N([C@H](C)CO)C[C@H](C)[C@@H](CN(C)S(C)(=O)=O)OCCCC[C@@H](C)O2`, `COc1ccc(NC(=O)N(C)C[C@@H]2OCCCC[C@@H](C)Oc3ccc(NC(=O)NC4CCCCC4)cc3C(=O)N([C@H](C)CO)C[C@@H]2C)cc1` is lower in inhibition: 34% for the first, -2.15% for the second.

Going from `COc1ccc(NC(=O)N(C)C[C@@H]2Oc3ccc(NC(=O)CCCN(C)C)cc3CC(=O)N([C@H](C)CO)C[C@H]2C)cc1` to `COc1ccc(NC(=O)Nc2ccc3c(c2)C(=O)N([C@H](C)CO)C[C@H](C)[C@@H](CN(C)C(=O)NC2CCCCC2)OCCCC[C@@H](C)O3)cc1`, the inhibition rises from -16.5% to -9.45%.

First: C[C@@H]1CN([C@H](C)CO)C(=O)c2cccc(NS(=O)(=O)c3ccc(Cl)cc3)c2O[C@@H]1CN(C)CC1CC1
Second: C[C@H]1CN([C@@H](C)CO)C(=O)c2cccc(NS(=O)(=O)c3ccc(Cl)cc3)c2O[C@@H]1CN(C)Cc1ccc(Oc2ccccc2)cc1
The inhibition of the first is lower: 0.793% for the first, 44.7% for the second.

Compared with `CC(C)c1ccc(OCC(O)Cn2cnc3ccccc32)cc1` (stereo not given), `CCc1cc(C)cc(OCC(O)Cn2cnc3ccccc32)c1` (stereo not given) is lower in inhibition: 52% for the first, 50.9% for the second.

Going from `COC(=O)c1ccccc1NC(=O)CSc1n[nH]c(-c2ccncc2)n1` to `Cc1ccc(NC(=O)COc2ccccc2C)c([N+](=O)[O-])c1`, the inhibition falls from 19.3% to -19.4%.

First: O=C(NCCN1CCCCC1)Nc1cccc(Cl)c1
Second: Cc1noc(C)c1NC(=O)Nc1ccc2c(c1)CC(=O)N([C@@H](C)CO)C[C@H](C)[C@@H](CN(C)CC1CCCCC1)O2
The inhibition of the first is lower: 6.03% for the first, 46.5% for the second.

First: C=CCn1c(=O)c(C(=O)NCc2ccccn2)c(O)c2ccccc21
Second: C[C@@H]1CN([C@@H](C)CO)C(=O)c2cc(NC(=O)c3ccncc3)ccc2O[C@@H]1CN(C)Cc1ccncc1
The inhibition of the first is higher: -12.4% for the first, -12.5% for the second.

Compared with `C[C@@H]1CN([C@@H](C)CO)C(=O)c2cccc(NC(=O)Nc3ccc(F)cc3)c2O[C@@H]1CN(C)Cc1ccc(C(=O)O)cc1`, `C[C@@H]1CN([C@@H](C)CO)C(=O)c2cc(NC(=O)c3ccncc3)ccc2O[C@H]1CN(C)Cc1ccc(C(=O)O)cc1` is higher in inhibition: 0.82% for the first, 19.8% for the second.

Going from `CCC/C=C/C=C/C1CC(O)C(O)C1C(=O)O` (stereo not given) to `Cc1ccc(S(=O)(=O)Nc2ccc3c(c2)C(=O)N([C@@H](C)CO)C[C@@H](C)[C@H](CN(C)Cc2ccc(C(=O)O)cc2)O3)cc1`, the inhibition falls from 4.09% to 2.99%.

Going from `C[C@@H]1CN([C@@H](C)CO)C(=O)c2cc(NS(=O)(=O)c3cn(C)cn3)ccc2O[C@@H]1CN(C)Cc1ccc(C(=O)Nc2ccccc2N)cc1` to `C[C@@H]1CN([C@H](C)CO)C(=O)c2cc(NS(=O)(=O)c3cn(C)cn3)ccc2O[C@@H]1CN(C)Cc1ccc(C(=O)Nc2ccccc2N)cc1`, the inhibition rises from 5.34% to 20.1%.

`Cc1ccc(S(=O)(=O)Nc2ccc3c(c2)C(=O)N([C@H](C)CO)C[C@H](C)[C@H](CN(C)Cc2ccccc2)OCCCC[C@@H](C)O3)cc1` gave an inhibition of 45.3%.

In the case of `CC[C@H]1CN2CCc3cc(OC)c(OC)cc3[C@@H]2C[C@@H]1C[C@H]1NCCc2cc(OC)c(OC)cc21`, the inhibition was 144% (active).
With `C[C@H]1CN([C@@H](C)CO)C(=O)Cc2cc(NC(=O)Nc3ccc(F)cc3)ccc2O[C@H]1CN(C)S(=O)(=O)c1ccccc1` the inhibition was 108% (active).
For `C[C@H]1CN([C@@H](C)CO)C(=O)Cc2cc(NC(=O)C3CC3)ccc2O[C@H]1CN(C)S(=O)(=O)c1ccc(Cl)cc1`, the inhibition was 125% (active).
For `C[C@H]1CN([C@@H](C)CO)C(=O)Cc2cc(NC(=O)Nc3ccc(C(F)(F)F)cc3)ccc2O[C@@H]1CN(C)S(=O)(=O)c1ccc(Cl)cc1`, the inhibition was 105% (active).
With `C[C@H]1CN([C@@H](C)CO)C(=O)Cc2cc(NC(=O)Nc3ccc(F)cc3)ccc2O[C@H]1CN(C)S(=O)(=O)c1ccc(F)cc1` the inhibition was 126% (active).
For `Cc1nc2ccccc2n1CC(O)COc1ccc(C2C=CCC2)cc1` (stereo not given), the inhibition was 85% (active).
In the case of `Cc1ccc(OCc2n[nH]c(=S)n2C2CCCCC2)c2c1CCC2`, the inhibition was 111% (active).
For `C[C@H]1CN([C@@H](C)CO)C(=O)c2cc(NC(=O)c3ccncc3)ccc2O[C@H]1CN(C)Cc1ccc(C(=O)Nc2ccccc2N)cc1`, the inhibition was 107% (active).
In the case of `Cc1ccc(S(=O)(=O)Nc2ccc3c(c2)C(=O)N([C@H](C)CO)C[C@H](C)[C@H](CN(C)Cc2ccc(C(=O)Nc4ccccc4N)cc2)OCCCC[C@@H](C)O3)cc1`, the inhibition was 127% (active).
In the case of `C[C@@H]1CN([C@@H](C)CO)C(=O)c2cc(NS(=O)(=O)c3ccccc3)ccc2O[C@@H]1CN(C)Cc1ccc(C(=O)Nc2ccccc2N)cc1`, the inhibition was 110% (active).
With `Cc1ccc(S(=O)(=O)Nc2ccc3c(c2)C(=O)N([C@@H](C)CO)C[C@@H](C)[C@@H](CN(C)Cc2ccc(C(=O)Nc4ccccc4N)cc2)O3)cc1` the inhibition was 110% (active).
